Reference: ChEMBL document CHEMBL4513216, “Probing the Open Global Health Chemical Diversity Library for Multistage-Active Starting Points for Next-Generation Antimalarials” (ACS Infect Dis, 2020)
Out of some 65,000 compounds screened, about 2,100 (3.2%) showed an effect of 50% or more. The median lay at about -52%. The full list was thinned out, with strong results kept by preference.

System: Plasmodium falciparum
Assay: Screen against P. falciparum Asexual Blood Stage (ABS), at 5uM
Type: functional, Dd2
Conditions: tested at 5 uM

| Compound | INHIBITION |
| --- | --- |
| COCCNC(=O)c1cn(C(C)(C)C)c2ncccc12 | -129% |
| Cc1cnccc1N1CCN(C[C@]2(O)CCCN3CCCC[C@@H]32)CC1 | 75% |
| O=C(Cc1csc(-c2ccco2)n1)N1CCN(CCO)CC1 | -30.8% |
| CCOCC(O)CN1CCN(C(=O)Cc2ccccc2Cl)CC1 (stereo not given) | -121% |
| O=C1OCCC1N1CCN(C(=O)Cc2ccccc2Cl)CC1 (stereo not given) | -47.5% |
| CN(C)CCNC(=O)C1Cc2nc(-c3ccccc3)sc2N1CC1CC1 (stereo not given) | 89.7% |
| CCc1ccccc1Nc1noc2c1CN(C(=O)CCOC)CC2 | 85.1% |
| CN1CC[C@@H]2OC[C@H](C(=O)N(C)Cc3ccccn3)C[C@@H]2C1 | -138% |
| c1ccc(CN2CCCC3(CCN(CC4CCCO4)CC3)C2)nc1 (stereo not given) | 15.1% |
| COc1c(CNCCc2c[nH]c3ccccc23)c(C)nn1C | -60.7% |
| Fc1cnccc1CN1CCC2(CCN2c2ncccn2)C1 (stereo not given) | -10.7% |
| CCC(C)N1CCc2nc(N3CCCC3)nc(NC(C)C)c2C1 (stereo not given) | 78% |
| O=C(C1CCC1)N1CCN(Cc2cccnc2)[C@H]2CS(=O)(=O)C[C@H]21 | -17.6% |
| c1ccc(O[C@H]2CC[C@H]3[C@H]2OCCN3Cc2nccs2)nc1 | -64.9% |
| CNC1CCN(C2CCN(c3ccc(-c4ccco4)cc3)CC2)CC1 | 86.4% |
| CC(=O)N1CCC2(CC1)c1ncc(-c3cccnc3)n1CCN2C | -45.5% |
| Cc1nn(C)c(N(C)C)c1CNC(C)Cc1c(F)cccc1F (stereo not given) | -5.23% |
| CC(C)(C)C(=O)NS(=O)(=O)c1ccc(C#N)c(C(F)(F)F)c1 | -87.2% |
| COc1cccc(C2SCC(=O)Nc3n[nH]cc32)c1OC(C)C (stereo not given) | -75.3% |
| CC(C)(C)CC(=O)N1C[C@H]2CCN[C@H]2C1 | -36.7% |
| Cc1cnc(N2C[C@H]3CCN(CC4CC4)C[C@H]3C2)nc1 | 65.5% |
| CC(NCC1CCN(CCO)CC1)c1ccc(F)c(Cl)c1 (stereo not given) | 84.1% |
| Cc1cc(NCCN)nc(-c2ccccc2O)n1 | 79.2% |
| Clc1ccccc1CNC(Cn1cncn1)c1ccccc1 (stereo not given) | -8.41% |
| c1cncc(CO[C@H]2CC[C@H]3[C@@H]2OCCN3C2CCOCC2)c1 | -57.8% |

| Compound | INHIBITION |
| --- | --- |
| Cc1cc(CN2CCC(CNS(=O)(=O)c3ccc(C)s3)CC2)c(C)o1 | 87.7% |
| CC(NCCN1CCC(N(C)C)CC1)c1ccc(Cl)s1 (stereo not given) | 75.4% |
| NCC1CCN(c2nc(C3CCCC3)nc3c2CCNCC3)C1 (stereo not given) | 93.5% |
| CCC1CN(C(=O)c2ccc(Cl)cc2O)CCN1C(C)C (stereo not given) | 73.3% |
| CN(Cc1cccc(F)c1)C(=O)CS(=O)(=O)Cc1c(Cl)cccc1Cl | 82.7% |
| O=C(C1CCCC1)N1C[C@H]2CNC[C@H]2C1 | -5.05% |
| Cc1cc(CN2C[C@@H]3CCCO[C@@H]3[C@H](Nc3ccccn3)C2)no1 | -62.6% |
| CN1CCN(Cc2cccnc2)C(=O)C12CCN(S(C)(=O)=O)CC2 | -18.9% |
| CC(C)(C)n1cc(C2=CCN(CCNC(N)=O)CC2)cn1 | -161% |
| N[C@@H]1CCC[C@@H](Oc2ccc(F)cc2Oc2ccccc2)[C@@H]1O | 77.4% |
| CC[C@@H]1N(CC2CC2)CCC[C@]12CCC(=O)N2 | -57.5% |
| NCC1[C@H]2CN(CCc3ccccc3)C[C@@H]12 (stereo not given in full) | 86.8% |
| Cc1nc(CN2CCO[C@H]3CN(C(=O)Cc4cccs4)C[C@H]32)cs1 | -65.8% |
| Fc1cccnc1N1CCOCC2(CCCNC2)C1 (stereo not given) | 34.8% |
| COc1cccc(CC(C)NC(=O)NC(C)C)c1 (stereo not given) | -64.2% |
| Cc1cc2n(n1)CC(CNC1CCN(Cc3ccccc3C)CC1)CN2 (stereo not given) | 71% |
| CC(C)c1noc(CN(Cc2cccnc2)C2CN3CCC2CC3)n1 (stereo not given) | -90.3% |
| CN(CCCOc1ccccc1)C(=O)c1csc(-c2nnc[nH]2)n1 | 77.1% |
| Cc1ccc(CC(=O)N2CCN(CC(O)c3ccccc3)CC2)cn1 (stereo not given) | -130% |
| CCC(=O)N1CCC2(CC1)C(=O)N(Cc1cccnc1)CCN2C | 0.961% |
| Cc1noc(C)c1CN1C(=O)[C@@H]2CC[C@H]1CN(Cc1ncc[nH]1)C2 | -55.8% |
| CCS(=O)(=O)N1CCc2c(COC)cncc2C1 | -61.4% |
| COc1ccc2[nH]c(C[C@@H]3C[C@@H](C(C)C)[C@H](CN(C)C)C=C3C)nc2c1 | 78.9% |
| CC(c1ccccc1F)N1CCN(C(=O)Cc2ccncc2)CC1 (stereo not given) | -41.8% |
| CC(C)N1CCO[C@H]2CN(C(=O)c3ccncc3F)C[C@H]21 | -88.4% |
